# Data as given in PubChem BioAssay (NCI).
# About 79,000 compounds went through this panel and 15% of them were active in at least one assay; those are over-represented in the sample as a whole. Values without a mark were called inactive. The source made the active and inactive calls. Rule as the data show it: active = growth inhibition above about 70%; inactive = the rest.
# Legend:
# [1] = NCI Yeast Anticancer Drug Screen. Data for the rad50 strain (AID 155);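 also: 0% = growth of vehicle-only cultures of the same strain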; details: S. cerevisiae rad50 strain growth inhibition, hits give high values
# How it was run: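 DNA repair mutant yeast, compound exposure, growth read-out; inhibition is taken relative to vehicle.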
# [2] = NCI Yeast Anticancer Drug Screen. Data for the mec2-1 strain (AID 157); details: S. cerevisiae mec2-1 strain, hits give high values
# How it was run: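 Test agents were screened against the mec2-1 yeast strain, with defined DNA repair or cell cycle alteration. Growth was scored as inhibition against vehicle-only controls.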
# [3] = NCI Yeast Anticancer Drug Screen. Data for the sgs1 mgt1 strain (AID 161);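 also: 0% = growth of cultures given vehicle only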; details: S. cerevisiae sgs1 mgt1 strain, hits give high values
# How it was run: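 Read-out: growth inhibition vs vehicle controls. Cells: mutant yeast strain deficient in DNA damage repair.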
# [4] = NCI Yeast Anticancer Drug Screen. Data for the cln2 rad14 strain (AID 165);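 also: 0% = growth equal to vehicle treated cultures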; details: S. cerevisiae cln2 rad14 strain, hits give high values
# How it was run: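 Growth of compound-exposed yeast (cln2 rad14 genotype) measured and expressed as inhibition relative to vehicle.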
# [5] = NCI Yeast Anticancer Drug Screen. Data for the bub3 strain (AID 167); details: S. cerevisiae bub3 mutant strain, hits give high values
# How it was run: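 In this screen, a yeast mutant lacking normal mitotic checkpoint function is challenged with compound. Relative growth versus vehicle gives the inhibition value.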
# [6] = NCI Yeast Anticancer Drug Screen. Data for the mlh1 rad18 strain (AID 175); details: S. cerevisiae mlh1 rad18 strain growth inhibition, hits give high values
# How it was run: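 In this whole-cell yeast screen, a strain with altered DNA damage repair is challenged with compound, and its growth is measured against matched vehicle-treated controls.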
# [7] = at 5.0 µM (retest, dose inferred, filed as 0.5)
# [8] = at 50.0 µM (retest, dose inferred, filed as 5.0)
SMILES,"growth inhibition [1, 7]","growth inhibition [1, 8]",growth inhibition ([1]; at 50.0 µM),"growth inhibition [2, 7]","growth inhibition [2, 8]",growth inhibition ([2]; at 50.0 µM),"growth inhibition [3, 7]","growth inhibition [3, 8]",growth inhibition ([3]; at 50.0 µM),"growth inhibition [4, 7]","growth inhibition [4, 8]",growth inhibition ([4]; at 50.0 µM),"growth inhibition [5, 7]","growth inhibition [5, 8]",growth inhibition ([5]; at 50.0 µM),"growth inhibition [6, 7]","growth inhibition [6, 8]",growth inhibition ([6]; at 50.0 µM)
O=[N+]([O-])c1ccc(C2=Nn3cnnc3SC2)o1,2%,36%,81.7% (active),5%,35%,20.9%,27%,73% (active),80.8% (active),1%,29%,78.5% (active),4%,75% (active),59.3%,18%,84% (active),86.7% (active)
Nc1ncnc2nc(SCCO)[nH]c12,-1%,-2%,9.4%,4%,0%,-4.9%,-1%,-4%,12.9%,0%,-5%,31.4%,3%,-2%,9.15%,-2%,-3%,39.1%
N#CC1Sc2ccccc2N1C(=O)Oc1ccccc1 (stereo not given),3%,98% (active),98.8% (active),0%,98% (active),98.7% (active),5%,98% (active),98.8% (active),3%,97% (active),98.2% (active),15%,98% (active),99.1% (active),5%,98% (active),98.8% (active)
O=C1C=CC(=O)N1Cc1ccccc1,98% (active),99% (active),99.3% (active),100% (active),100% (active),99.7% (active),97% (active),99% (active),99.5% (active),97% (active),100% (active),99% (active),99% (active),100% (active),99.3% (active),95% (active),100% (active),99.2% (active)
CC(C(=O)c1ccc(Cl)cc1)C1OC(=O)C(Cl)=C1Cl (stereo not given),43%,54%,90.8% (active),37%,51%,93.4% (active),43%,70% (active),92.9% (active),32%,43%,87.7% (active),40%,72% (active),91.5% (active),56%,71% (active),91.7% (active)
